The results in this text go back to PubChem BioAssay (EPA / NIEHS).

Results filed as inconclusive are left out. More than one record can exist for a structure, and the calls need not agree. The source made the active and inactive calls. The calls were made as follows, unless noted: active = hit-call score of the fitted dose curve at least 0.9, where 1 is the maximum; inactive = score below 0.9.

Assay [1] addresses human RAR-related Orphan Receptor gamma (RORg), RORC (gene 6097) (UniProt P51449). In words: ATG_RORg_TRANS: Attagene TRANS-FACTORIAL HepG2 Assay for human RAR-related Orphan Receptor gamma (RORg) (AID 2283011; active = hit-call score of the fitted dose curve at least 0.9, where 1 is the maximum). The gist of the method: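 Chimeric RORg-Gal4 transactivation in transfected HepG2; 24 h exposure; RT-PCR/capillary electrophoresis readout of reporter mRNA, DMSO baseline.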

Assay [2] addresses Retinoic acid receptor RXR-alpha (Homo sapiens) (UniProt P19793). Description: ATG_RXRa_TRANS: Attagene TRANS-FACTORIAL HepG2 Assay for human Retinoid X Receptor alpha (RXRa) (AID 2283012; active = hit-call score of the fitted dose curve at least 0.9, where 1 is the maximum). The procedure, abridged:
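Transient transfection of human HepG2 with multiple GAL4-UAS reporter constructs; 24 h compound exposure; total RNA isolated, reverse-transcribed, PCR-amplified, 6-FAM labelled, HpaI-cut, resolved by capillary electrophoresis. Positive-direction fit versus DMSO.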

Assay [3] deals with human Retinoid X Receptor beta (RXRb), RXRB (gene 6257) (UniProt P28702). Description: ATG_RXRb_TRANS: Attagene TRANS-FACTORIAL HepG2 Assay for human Retinoid X Receptor beta (RXRb) (AID 2283013; active = hit-call score of the fitted dose curve at least 0.9, where 1 is the maximum). The procedure, abridged: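 Transfect HepG2 with GAL4-UAS multi-reporter constructs (chimeric NR-Gal4, TRANS format); dose compound 24 h; isolate RNA, RT-PCR, FAM primer extension, HpaI digest; quantify by capillary electrophoresis; positive direction vs DMSO.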
Sequence of human Retinoid X Receptor beta (RXRb), RXRB (gene 6257) (P28702 whole entry, looked up, the tested form may be a part): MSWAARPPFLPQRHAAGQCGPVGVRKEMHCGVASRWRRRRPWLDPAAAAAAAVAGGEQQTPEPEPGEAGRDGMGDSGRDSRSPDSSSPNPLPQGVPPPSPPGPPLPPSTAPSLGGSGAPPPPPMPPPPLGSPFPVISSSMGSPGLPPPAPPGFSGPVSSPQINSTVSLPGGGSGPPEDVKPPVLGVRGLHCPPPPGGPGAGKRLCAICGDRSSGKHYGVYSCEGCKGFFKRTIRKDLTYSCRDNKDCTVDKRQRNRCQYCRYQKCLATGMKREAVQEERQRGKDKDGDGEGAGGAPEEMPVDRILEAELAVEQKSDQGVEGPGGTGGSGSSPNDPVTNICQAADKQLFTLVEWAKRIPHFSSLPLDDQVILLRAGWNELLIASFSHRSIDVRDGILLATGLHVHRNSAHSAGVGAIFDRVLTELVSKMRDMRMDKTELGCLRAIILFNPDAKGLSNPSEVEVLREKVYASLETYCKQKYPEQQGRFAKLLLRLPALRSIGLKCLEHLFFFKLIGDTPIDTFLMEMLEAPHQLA

Assay [4] deals with human Thyroid Receptor alpha (THRa1), THRA (gene 7067) (UniProt P10827). In words: ATG_THRa1_TRANS: Attagene TRANS-FACTORIAL HepG2 Assay for human Thyroid Receptor alpha (THRa1) (AID 2283014; active = hit-call score of the fitted dose curve at least 0.9, where 1 is the maximum). The gist of the method:
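Measured here is mRNA from a GAL4-UAS reporter in transfected HepG2 cells carrying a Gal4-fused receptor, 24 h post-dose. DMSO served as negative control and baseline.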

Read-out in assay [5]: E-selectin (Homo sapiens) (UniProt P16581)
In words: BSK_3C_Eselectin: BioMAP Diversity Plus: 3C Assay for Eselectin Biomarker Activity (AID 2283015).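 As to outcome: cell surface E-selectin protein quantified by ELISA 24 h after dosing.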 Particulars: primary human endothelial cells (HUVEC); actives raise or lower the signal. The procedure, abridged:
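Endpoint derived by bidirectional fitting against DMSO vehicle; signal is ELISA-detected E-selectin from primary HUVEC at 24 h post-dosing, with parallel SRB staining (0.1% SRB, 560 nm) flagging cytotoxicity.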

Read-out in assay [6]: Interleukin-1 alpha (IL1a), IL1A (gene 3552)
In words: BSK_BE3C_IL1a: BioMAP Diversity Plus: BE3C Assay for Interleukin-1 alpha (IL1a) Biomarker Activity (AID 2283016). Particulars: primary human bronchial epithelial cells; actives raise or lower the signal. The gist of the method:
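BE3C primary human bronchial epithelium; cpd 24 h; IL-1a by ELISA; bidirectional fit vs DMSO; parallel SRB (0.1% SRB, 10% TCA fix, 560 nm) for cytotoxicity.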

Read-out in assay [7]: Monocyte Chemoattractant Protein-1 (MCP1), CCL2 (gene 6347)
Description: BSK_3C_MCP1: BioMAP Diversity Plus: 3C Assay for Monocyte Chemoattractant Protein-1 (MCP1) Biomarker Activity (AID 2283017). The note with it: primary human endothelial cells (HUVEC); actives raise or lower the signal. The gist of the method:
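Using human vascular primary endothelium, researchers measured MCP-1 by ELISA 24 h after treatment, with DMSO serving as negative control for bidirectional fitting.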

Read-out in assay [8]: Monocyte Chemoattractant Protein-1 (MCP1), CCL2 (gene 6347)
Description: BSK_4H_MCP1: BioMAP Diversity Plus: 4H Assay for Monocyte Chemoattractant Protein-1 (MCP1) Biomarker Activity (AID 2283018). The note with it: primary human endothelial cells (HUVEC); actives raise or lower the signal. The gist of the method:
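ELISA read-out of MCP-1 from human vascular endothelial primary cells taken at 24 hours after compound exposure. Activity was fitted in both directions relative to DMSO, which served as negative control.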

Read-out in assay [9]: Human Leukocyte Antigen - DR isotype (HLADR), HLA-DRA (gene 3122)
In words: BSK_3C_HLADR: BioMAP Diversity Plus: 3C Assay for Human Leukocyte Antigen - DR isotype (HLADR) Biomarker Activity (AID 2283019).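 As to outcome: ELISA of cell-surface HLA-DR on HUVEC 24 h after dosing.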 The note with it: primary human endothelial cells (HUVEC); actives raise or lower the signal. The gist of the method:
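Compound added to primary HUVEC cultures, 24 h incubation, then HLA-DR determined by ELISA; endpoint derived by bidirectional fitting relative to DMSO negative control.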

Read-out in assay [10]: Interleukin-8 (IL8), CXCL8 (gene 3576)
In words: BSK_3C_IL8: BioMAP Diversity Plus: 3C Assay for Interleukin-8 (IL8) Biomarker Activity (AID 2283020). The note with it: primary human endothelial cells (HUVEC); actives raise or lower the signal. The gist of the method: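 ELISA read-out of IL-8 from human umbilical vein endothelium, measured 24 h after chemical dosing. Activity is expressed relative to DMSO negative control, with both increases and decreases fitted.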

Read-out in assay [11]: Monokine induced gamma interferon (MIG), CXCL9 (gene 4283)
Description: BSK_3C_MIG: BioMAP Diversity Plus: 3C Assay for Monokine induced gamma interferon (MIG) Biomarker Activity (AID 2283021). The note with it: primary human endothelial cells (HUVEC); actives raise or lower the signal. The gist of the method: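 Read-out is ELISA detection of MIG on human umbilical vein endothelial cells, taken 24 h after dosing. Gain or loss of signal was scored relative to DMSO controls using bidirectional curve fitting.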

Assay [12] has as its target human Vitamin D Receptor (VDR), VDR (gene 7421) (UniProt P11473). Description: ATG_VDR_TRANS: Attagene TRANS-FACTORIAL HepG2 Assay for human Vitamin D Receptor (VDR) (AID 2283022; active = hit-call score of the fitted dose curve at least 0.9, where 1 is the maximum). The gist of the method: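 Multiplexed TRANS reporter in HepG2; 24 h treatment; reporter mRNA by RT-PCR plus capillary electrophoresis; upregulation scored relative to DMSO.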
The nature of assay [13]: BSK_3C_SRB: Viability Assessment in the BioMAP Diversity Plus: 3C Assay (AID 2283023).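 Also: fitted both ways against DMSO so a hit may be signal rise or drop.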 Particulars: primary human endothelial cells (HUVEC). The procedure, abridged: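 Overt cytotoxicity is gauged in parallel confluent HUVEC cultures by SRB total-protein staining at the time of biomarker measurement, 24 h after dosing. Gain or loss of signal is fitted versus DMSO.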
Read-out in assay [14]: Matrix Metallopeptidase 1 (MMP1), MMP1 (gene 4312)
In words: BSK_BE3C_MMP1: BioMAP Diversity Plus: BE3C Assay for Matrix Metallopeptidase 1 (MMP1) Biomarker Activity (AID 2283024). The note with it: primary human bronchial epithelial cells; actives raise or lower the signal. The procedure, abridged: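 Human bronchial epithelial cells (BE3C system) exposed to compound for 24 h; MMP1 then quantified by ELISA. Activity was fitted in both directions relative to DMSO.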

Assay [15] is described as follows: BSK_3C_Vis: BioMAP Diversity Plus: 3C Assay for Morphology Visualization (AID 2283025).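 Also: fitted both ways so gain or loss versus DMSO counts.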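 As to AC50: light microscopy image of cell morphology used as background control.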 The note with it: primary human endothelial cells (HUVEC). The procedure, abridged:
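Chemicals were added to primary human umbilical vein endothelium, cells were incubated 24 h, and morphology was then visualized by light microscopy. Gain or loss of signal was fitted bidirectionally relative to DMSO.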

Read-out in assay [16]: Pselectin, SELP (gene 6403)
Description: BSK_4H_Pselectin: BioMAP Diversity Plus: 4H Assay for Pselectin Biomarker Activity (AID 2283026). Particulars: primary human endothelial cells (HUVEC); actives raise or lower the signal. The procedure, abridged: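 ELISA read-out of P-selectin on human umbilical vein endothelium after 24 h of dosing. Values derive from bidirectional fitting relative to DMSO. Parallel SRB protein staining flagged overt cytotoxicity.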

A short description of assay [17]: BSK_4H_SRB: Viability Assessment in the BioMAP Diversity Plus: 4H Assay (AID 2283027).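 Also: cells exposed to compound for 24 h before staining.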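 As to AC50: curves fitted both ways versus DMSO so AC50 may be loss or gain.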 The note with it: primary human endothelial cells (HUVEC). The procedure, abridged: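 Human umbilical vein endothelial cells were dosed with chemical and, after 24 h, fixed with 10% TCA, stained with 0.1% sulforhodamine B, and read at 560 nm to give total protein as a cytotoxicity measure. Bidirectional fitting relative to DMSO control.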

Assay [18] is described as follows: BSK_BE3C_SRB: Viability Assessment in the BioMAP Diversity Plus: BE3C Assay (AID 2283028).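 As to AC50: fitted both ways so AC50 may mark signal gain or loss versus DMSO.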 The note with it: primary human bronchial epithelial cells. The gist of the method: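 SRB total-protein staining (0.1%, after TCA fixation) of chemically dosed human bronchial epithelial primary cells at 24 h; DMSO serves as the negative control for bidirectional curve fitting.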

Read-out in assay [19]: Thrombomodulin, THBD (gene 7056)
In words: BSK_3C_Thrombomodulin: BioMAP Diversity Plus: 3C Assay for Thrombomodulin Biomarker Activity (AID 2283029). Particulars: primary human endothelial cells (HUVEC); actives raise or lower the signal. The procedure, abridged:
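Read-out is ELISA of thrombomodulin on human umbilical vein endothelium 24 h after chemical dosing. Gain or loss of signal is scored relative to DMSO. Overt cytotoxicity is checked in parallel cultures by sulforhodamine B staining.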

Read-out in assay [20]: Urokinase-type plasminogen activator receptor (uPAR), PLAUR (gene 5329)
In words: BSK_4H_uPAR: BioMAP Diversity Plus: 4H Assay for Urokinase-type plasminogen activator receptor (uPAR) Biomarker Activity (AID 2283030). Particulars: primary human endothelial cells (HUVEC); actives raise or lower the signal. The gist of the method: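 Endpoint derived via bidirectional curve fitting against DMSO baseline; readout was ELISA detection of uPAR on umbilical vein endothelial cells at 24 h post-treatment, with SRB-stained parallel cultures assessing cytotoxicity.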

Sequence of Retinoic acid receptor RXR-alpha (Homo sapiens) (P19793 whole entry, looked up, the tested form may be a part): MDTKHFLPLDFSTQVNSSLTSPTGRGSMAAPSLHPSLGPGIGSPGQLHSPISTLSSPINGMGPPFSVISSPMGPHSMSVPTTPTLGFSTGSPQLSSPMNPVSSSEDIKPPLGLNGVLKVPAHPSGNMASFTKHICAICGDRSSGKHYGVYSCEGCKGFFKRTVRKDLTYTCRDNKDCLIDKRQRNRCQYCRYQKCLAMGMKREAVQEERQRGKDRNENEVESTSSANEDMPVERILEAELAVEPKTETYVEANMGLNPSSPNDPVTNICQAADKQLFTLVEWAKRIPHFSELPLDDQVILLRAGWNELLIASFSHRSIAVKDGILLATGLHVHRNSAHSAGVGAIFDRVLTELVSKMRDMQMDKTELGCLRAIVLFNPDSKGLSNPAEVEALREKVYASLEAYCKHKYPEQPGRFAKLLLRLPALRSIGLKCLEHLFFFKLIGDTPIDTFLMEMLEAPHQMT
Sequence of human Thyroid Receptor alpha (THRa1), THRA (gene 7067) (P10827 whole entry, looked up, the tested form may be a part): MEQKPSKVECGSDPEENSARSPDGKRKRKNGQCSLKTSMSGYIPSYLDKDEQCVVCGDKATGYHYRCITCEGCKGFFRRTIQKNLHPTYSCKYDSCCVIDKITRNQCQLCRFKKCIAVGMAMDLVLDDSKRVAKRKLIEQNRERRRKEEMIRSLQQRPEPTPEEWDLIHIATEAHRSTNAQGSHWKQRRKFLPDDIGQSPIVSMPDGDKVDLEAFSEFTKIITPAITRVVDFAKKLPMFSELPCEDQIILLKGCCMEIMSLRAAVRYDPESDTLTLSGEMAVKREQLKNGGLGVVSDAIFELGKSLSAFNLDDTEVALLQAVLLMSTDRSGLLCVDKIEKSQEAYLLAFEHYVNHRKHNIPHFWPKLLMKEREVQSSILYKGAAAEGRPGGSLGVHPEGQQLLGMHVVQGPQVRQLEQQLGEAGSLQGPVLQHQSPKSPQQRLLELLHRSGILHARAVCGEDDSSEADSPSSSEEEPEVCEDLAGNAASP
Sequence of E-selectin (Homo sapiens) (P16581 whole entry, looked up): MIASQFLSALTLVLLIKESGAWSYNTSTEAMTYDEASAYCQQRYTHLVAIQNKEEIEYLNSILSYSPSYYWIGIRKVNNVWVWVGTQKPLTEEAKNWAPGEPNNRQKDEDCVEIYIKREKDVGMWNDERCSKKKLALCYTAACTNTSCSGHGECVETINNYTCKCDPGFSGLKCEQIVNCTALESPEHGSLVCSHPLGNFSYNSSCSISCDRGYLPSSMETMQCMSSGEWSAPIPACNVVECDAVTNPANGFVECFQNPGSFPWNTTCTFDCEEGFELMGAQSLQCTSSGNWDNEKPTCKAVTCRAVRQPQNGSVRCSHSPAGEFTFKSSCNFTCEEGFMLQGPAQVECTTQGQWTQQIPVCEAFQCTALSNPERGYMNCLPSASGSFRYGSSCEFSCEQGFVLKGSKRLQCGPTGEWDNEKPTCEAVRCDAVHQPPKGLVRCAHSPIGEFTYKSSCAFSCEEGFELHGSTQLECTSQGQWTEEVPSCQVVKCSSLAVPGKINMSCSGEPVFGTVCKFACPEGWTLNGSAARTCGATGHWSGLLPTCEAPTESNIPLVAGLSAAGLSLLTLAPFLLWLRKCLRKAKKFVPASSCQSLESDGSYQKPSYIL
Sequence of human Vitamin D Receptor (VDR), VDR (gene 7421) (P11473 whole entry, looked up): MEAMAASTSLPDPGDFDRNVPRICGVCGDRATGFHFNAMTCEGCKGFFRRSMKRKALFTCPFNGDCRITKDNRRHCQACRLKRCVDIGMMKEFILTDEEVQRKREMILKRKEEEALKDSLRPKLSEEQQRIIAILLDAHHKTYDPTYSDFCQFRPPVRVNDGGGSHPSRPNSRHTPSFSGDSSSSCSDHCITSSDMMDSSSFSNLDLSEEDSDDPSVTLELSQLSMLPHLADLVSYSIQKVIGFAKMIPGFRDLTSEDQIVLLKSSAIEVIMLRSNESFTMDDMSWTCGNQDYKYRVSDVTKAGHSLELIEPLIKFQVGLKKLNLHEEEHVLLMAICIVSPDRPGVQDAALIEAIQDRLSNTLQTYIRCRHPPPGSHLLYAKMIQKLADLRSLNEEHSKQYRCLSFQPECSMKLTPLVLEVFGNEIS
Sequence of human RAR-related Orphan Receptor gamma (RORg), RORC (gene 6097) (P51449 whole entry, looked up, the tested form may be a part): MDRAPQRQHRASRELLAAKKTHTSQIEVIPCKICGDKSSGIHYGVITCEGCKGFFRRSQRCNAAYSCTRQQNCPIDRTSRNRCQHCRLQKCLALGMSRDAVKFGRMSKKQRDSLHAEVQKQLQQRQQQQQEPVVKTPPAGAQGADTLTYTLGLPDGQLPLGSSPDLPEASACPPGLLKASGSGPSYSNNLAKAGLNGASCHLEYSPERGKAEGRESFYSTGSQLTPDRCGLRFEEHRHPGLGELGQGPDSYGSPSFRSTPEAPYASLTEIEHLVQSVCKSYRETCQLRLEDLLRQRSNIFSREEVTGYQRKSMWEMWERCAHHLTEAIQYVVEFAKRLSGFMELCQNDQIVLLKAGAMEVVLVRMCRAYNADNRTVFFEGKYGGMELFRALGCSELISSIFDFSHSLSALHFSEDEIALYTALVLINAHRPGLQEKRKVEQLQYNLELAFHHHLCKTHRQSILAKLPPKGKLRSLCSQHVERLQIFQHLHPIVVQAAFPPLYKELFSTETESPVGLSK

As for `CCCCCCCC/C=C\CCCCCCCC(=O)OC[C@@H](O)[C@H]1OC[C@H](O)[C@H]1O`, the call in assay [1], in assay [2], in [3], in [4], in [5] and in [6] was inactive. For the same molecule, the outcome in assay [7], in [8], in assay [9], in assay [10], in [11] and in assay [12] was inactive. The outcome in [13], in assay [14], in assay [15], in assay [16], in assay [17] and in assay [18] was inactive. The result in assay [19] and in assay [20] was inactive.

`C[C@]12C=CC(=O)C=C1CC[C@H]1[C@@H]3C[C@@H](O)[C@](O)(C(=O)CO)[C@@]3(C)C[C@H](O)[C@@]12F`: the call in assay [1], in assay [2], in assay [3], in [4], in assay [5] and in assay [6] was inactive. The result in assay [8], in [9], in [10], in assay [11], in assay [12] and in [13] was inactive. Further, the outcome in assay [14], in assay [15], in [16], in assay [17], in assay [18] and in [19] was inactive. Besides, the outcome in assay [20] was inactive.

As usually defined, the AC50 is the concentration giving half of the maximal activity seen. Consider `O=C(O)CO`, for which the outcome in [1], in [2], in [3], in assay [4] and in assay [12] was inactive. For the same molecule, the figures for the AC50 in assay [2] and in [3] were 6.77 µM (active) and 0.679 µM (active), respectively.

Regarding `S=P(N1CC1)(N1CC1)N1CC1`, the molecule was called inactive in [1], in [2], in assay [3], in assay [4], in assay [6] and in [7]. Also, the result in [8], in assay [9], in [10], in assay [11], in [12] and in [13] was inactive. The outcome in [14], in assay [15], in assay [16], in assay [17], in [18] and in assay [19] was inactive. Also, in assay [20], the result was inactive.

As for `CCCCCCCCN(C)C`, the call in assay [1], in assay [2], in assay [3], in assay [6], in assay [8] and in [9] was inactive. Besides, the outcome in assay [10], in [11], in assay [12], in [13], in assay [14] and in [15] was inactive. In addition, the result in [16], in [17], in [18], in assay [19] and in assay [20] was inactive.

`FC(F)=C(F)C(F)(F)C(F)(F)C(F)(F)C(F)(F)C(F)(F)C(F)(F)F`: the molecule was classed as inactive in assay [1], in [2], in assay [3], in assay [4], in [6] and in [7]. Also, the outcome in assay [8], in [9], in [10], in assay [11], in [12] and in [13] was inactive. The outcome in assay [14], in [16], in assay [17], in [18], in assay [19] and in assay [20] was inactive.

`CCN(CC)C(=S)SSC(=S)N(CC)CC`: the result in [1], in assay [2], in assay [3] and in assay [12] was inactive. Further, the AC50 in assay [5] is 34.8 µM (active); in assay [6], 16.3 µM (active); in [7], 30.6 µM (active); in [8], 24.6 µM (active); in [9] it was 12.4 µM (active); in [10], 31.2 µM (active). The AC50 is 27.8 µM (active) in assay [13]; 25.5 µM (active) in assay [14]; 39.8 µM (active) in assay [15]; 20 µM (active) in [16]; 31.7 µM (active) in assay [17]; 34.6 µM (active) in assay [18]. In addition, in assay [20], the concentration at half-maximal activity (AC50) was 26.4 µM (active).
